# In PubChem BioAssay (NCATS):
# Values joined by “and” are separate entries in the source; they are usually repeats but may differ in a detail not shown here. Equal entries are not always repeated. Records with an inconclusive call do not appear. Active and inactive are the calls of the source. Unless noted, calls come from the whole dose curve; as a rule, active = well fitted curve in the direction sought with a large enough effect in the repeat runs; inconclusive = weak or mixed curves; inactive = no such curve, though single readings can be large; an effect the other way counts as inactive or inconclusive.
# How the values were obtained:
# [1] = target: Cytochrome P450 2D6 (Homo sapiens) (UniProt P10635); assay: Cytochrome P450 family 2 subfamily D member 6 (CYP2D6) small molecule antagonists: luciferase biochemical (cell-free) qHTS assay (AID 1645840); note: nearly all actives have a fitted effect of over 55% in size
# Outline: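 P450-Glo luminescent screen: recombinant CYP2D6 enzyme–proluciferin substrate mix preincubated with compound 10 min at room temperature, then NADPH regeneration added for 1 h at room temperature. Detection reagent added for 20 min; luciferin light read as relative luminescence units.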
# [2] = target: Cytochrome P450 2C9 (Homo sapiens) (UniProt P11712); assay: Cytochrome P450 family 2 subfamily C member 9 (CYP2C9) small molecule antagonists: luciferase biochemical (cell-free) qHTS assay (AID 1645842); note: nearly all actives have a fitted effect of over 55% in size
# Outline: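 Luminescence, after 20 min with luciferin detection reagent, reflected CYP2C9 turnover during a 1 h NADPH-driven reaction at 37C. Enzyme-substrate mix contained 0.4% bovine serum albumin and was preincubated with compound 10 min at room temperature.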
# [3] = target: N-terminal Xaa-Pro-Lys N-methyltransferase 1 (Homo sapiens) (UniProt Q9BV86); assay: Confirmatory qHTS for Inhibitors of N-terminal methyltransferase 1 (NTMT1): MTaseGlo Assay (AID 1645874; active = well fitted curve in the direction sought with a large enough effect; an effect the other way counts as inactive or inconclusive; note: nearly all actives have a fitted effect of over 65% in size)
# Outline: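 NTMT1 (125 nM) preincubated 15 min with compound and 100 uM SAM, then 1 uM SPKRIA peptide added for 30 min at room temperature. SAH detected by MTase-Glo luminescence; normalized to no-enzyme and DMSO controls, fitted to 4-parameter Hill.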
# [4] = Primary qHTS for inhibitors of nuclear receptor binding SET domain protein 2 (NSD2) in an isogenic RCH-ACV NSD2 p.E1099K mutant (9B) (AID 1645876; active = well fitted curve in the direction sought with a large enough effect; an effect the other way counts as inactive or inconclusive; note: nearly all actives have a fitted effect of over 70% in size)
# [5] = Primary qHTS for inhibitors of nuclear receptor binding SET domain protein 2 (NSD2) in an RCH-ACV wild type WT cells (2C) (AID 1645877; active = well fitted curve in the direction sought with a large enough effect; an effect the other way counts as inactive or inconclusive; note: nearly all actives have a fitted effect of over 70% in size)
# Potency is the fitted concentration of half-maximal effect.
# Cytochrome P450 2C9 (Homo sapiens), sequence (P11712 whole entry, looked up): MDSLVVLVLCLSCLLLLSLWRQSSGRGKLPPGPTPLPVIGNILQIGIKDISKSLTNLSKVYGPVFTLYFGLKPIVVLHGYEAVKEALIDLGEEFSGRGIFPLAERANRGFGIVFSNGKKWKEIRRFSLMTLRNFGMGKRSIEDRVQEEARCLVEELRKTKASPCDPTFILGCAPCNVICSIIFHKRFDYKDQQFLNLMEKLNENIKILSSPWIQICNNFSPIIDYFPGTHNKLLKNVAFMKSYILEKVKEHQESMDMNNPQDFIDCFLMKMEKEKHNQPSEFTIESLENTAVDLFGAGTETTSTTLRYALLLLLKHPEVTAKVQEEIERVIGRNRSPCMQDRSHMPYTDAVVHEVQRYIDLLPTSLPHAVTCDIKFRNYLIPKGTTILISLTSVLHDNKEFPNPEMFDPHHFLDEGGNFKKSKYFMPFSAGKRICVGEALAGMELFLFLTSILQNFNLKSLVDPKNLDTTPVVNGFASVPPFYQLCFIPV
# Cytochrome P450 2D6 (Homo sapiens), sequence (P10635 whole entry, looked up): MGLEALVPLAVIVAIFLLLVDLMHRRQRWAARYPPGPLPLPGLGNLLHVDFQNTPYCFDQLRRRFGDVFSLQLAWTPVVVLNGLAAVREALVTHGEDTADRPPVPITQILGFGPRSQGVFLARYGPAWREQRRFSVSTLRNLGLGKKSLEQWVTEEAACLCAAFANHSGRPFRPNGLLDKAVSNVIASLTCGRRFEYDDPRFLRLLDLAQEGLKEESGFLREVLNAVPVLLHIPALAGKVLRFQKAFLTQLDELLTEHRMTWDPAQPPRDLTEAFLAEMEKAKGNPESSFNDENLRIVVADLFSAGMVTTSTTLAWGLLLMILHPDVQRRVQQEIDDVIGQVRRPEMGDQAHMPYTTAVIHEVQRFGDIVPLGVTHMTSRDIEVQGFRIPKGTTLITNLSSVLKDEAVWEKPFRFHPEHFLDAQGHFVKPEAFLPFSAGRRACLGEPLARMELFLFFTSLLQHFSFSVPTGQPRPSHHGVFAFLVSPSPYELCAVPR
# N-terminal Xaa-Pro-Lys N-methyltransferase 1 (Homo sapiens), sequence (Q9BV86 whole entry, looked up): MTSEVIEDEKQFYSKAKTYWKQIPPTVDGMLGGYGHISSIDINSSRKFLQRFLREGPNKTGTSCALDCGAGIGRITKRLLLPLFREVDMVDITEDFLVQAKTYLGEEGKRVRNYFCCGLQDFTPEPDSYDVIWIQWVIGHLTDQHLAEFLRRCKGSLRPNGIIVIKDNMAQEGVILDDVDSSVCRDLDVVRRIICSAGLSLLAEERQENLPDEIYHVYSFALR
structure (smiles),measurement,setting,value
C=Cc1ccccc1,Potency,[1],inactive
same,Potency,[2],inactive
Fc1ccc(-c2cncc(CN3CCN(c4cccc5c4OCCO5)CC3)c2)cc1,Potency,[1],9.52 µM (active)
same,Potency,[2],10.7 µM (active)
CN(C)S(=O)(=O)c1ccc(NC(=S)N2CCC(C(O)(c3ccccc3)c3ccccc3)CC2)cc1,Potency,[1],inactive
same,Potency,[2],2.68 µM (active)
Cc1cccc(-c2[nH]ncc2-c2ccnc3ccccc23)n1,Potency,[1],inactive
same,Potency,[2],9.52 µM (active)
Nc1ncnc2c1c(-c1ccc(Cl)cc1)nn2-c1cccc(-c2cnnn2Cc2cccc(-c3ccccc3)c2)c1,Potency,[1],inactive
same,Potency,[2],0.536 µM (active)
CC(C)c1cccc(C(C)C)c1NC(=O)Nc1ccc(Sc2ccc([N+](=O)[O-])cc2)cc1,Potency,[1],inactive
same,Potency,[2],inactive
CCCC(CCC)C(=O)NCc1ccc2c(cnn2-c2ccccc2OC)c1,Potency,[1],13.5 µM (active)
same,Potency,[2],1.9 µM (active)
Cc1ccc(NC(=O)N2CCN(c3nc(N)nc4sc(-c5cccnc5)nc34)CC2)cc1,Potency,[1],13.5 µM (active)
same,Potency,[2],3.01 µM (active)
same,Potency,[3],inactive
same,Potency,[4],258 nM (active)
NCCOc1cc(C(=O)Nc2cc(OCCN)c3ccccc3n2)nc(C(=O)Nc2cc(OCCN)c3ccccc3n2)c1,Potency,[1],inactive
same,Potency,[2],inactive
same,Potency,[3],43.5 µM (active)
same,Potency,[4],4.09 µM (active) and 7.42 µM (active)
same,Potency,[5],5.78 µM (active) and 8.33 µM (active)
Cc1cc(C(=O)Cn2cc(C#N)ccc2=O)c(C)n1Cc1ccccc1,Potency,[1],inactive
same,Potency,[2],16.9 µM (active)
Cc1nnc(-c2ccc(-c3ccc(C(=O)Nc4ccc(O)c(N5CCN(C)CC5)c4)cc3)c(C)c2)o1,Potency,[1],inactive
same,Potency,[2],inactive
O=S(=O)(O)Oc1ccc(C(c2ccc(OS(=O)(=O)O)cc2)c2ccccn2)cc1,Potency,[1],inactive
same,Potency,[2],inactive
CCCCCCCCCC(=O)O,Potency,[1],inactive
same,Potency,[2],inactive
O=C(NCCN1CCC(n2c(=O)[nH]c3ccccc32)CC1)c1cc2cc(F)ccc2[nH]1,Potency,[1],15.1 µM (active)
same,Potency,[2],3.38 µM (active)
CCOC(=O)CCNc1cc(N2CCc3ccccc3CC2)nc(-c2cccnc2)n1,Potency,[1],10.7 µM (active)
same,Potency,[2],8.49 µM (active)
O=S(=O)(c1ccc(Cl)cc1)N1CCN(c2ccnc3cc(Cl)ccc23)CC1,Potency,[1],8.49 µM (active)
same,Potency,[2],2.39 µM (active)
O=c1[nH]c2cccc(N3CCN(Cc4ccc(-c5ccccc5)cc4)CC3)c2o1,Potency,[1],8.49 µM (active)
same,Potency,[2],5.35 µM (active)
Cc1ccc(S(=O)(=O)N2CCC[C@H]2c2ccc(F)cc2)cc1,Potency,[1],inactive
same,Potency,[2],inactive
CCn1c(=O)n([C@H]2CCCN(c3nccc(-c4cc5ccccc5o4)n3)C2)c2ccccc21,Potency,[1],inactive
same,Potency,[2],1.69 µM (active)
CCNc1nc(Nc2cc(F)c(C(=O)N3CCOCC3)cc2OC)ncc1C(F)(F)F,Potency,[1],inactive
same,Potency,[2],1.9 µM (active)
